# Measurements as given in the supplement of paper PMC12282887.
# ± gives the standard deviation of the averaged measurements.
# Tests used:
# Test in all cases: promoter activity interaction Z-score (Lux/OD deviation from empty-vector control); higher = stronger promoter induction by the compound
# [1] = test system: E. coli BW25113 acrABp lux reporter
# Method in brief: (§1)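 E. coli BW25113 luxCDABE reporter strains grew at 37°C in 40 µl LB Lennox in 384-well plates, with OD600 and luminescence read every 30 min for 12 h. After integration over 0–8 h for wild type or 1–9 h for deletion strains, wells under 10% of the median growth value were removed. Each score is the Z-transformed residual of growth-normalised luminescence fitted against a control.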
# [2] = test system: E. coli BW25113 ompFp lux reporter
# Method in brief: as §1
# [3] = test system: E. coli BW25113 robp lux reporter
# Method in brief: as §1
# [4] = test system: E. coli BW25113 soxSp lux reporter
# Method in brief: as §1
# [5] = test system: E. coli BW25113 tolCp lux reporter
# Method in brief: as §1
# [6] = 0.038 µg/ml, genetic background: wild type
# [7] = 0.038 µg/ml, genetic background: ΔmarA
# [8] = 0.038 µg/ml, genetic background: Δrob
# [9] = 0.038 µg/ml, genetic background: ΔsoxS
# [10] = 0.076 µg/ml, genetic background: wild type
# [11] = 0.076 µg/ml, genetic background: ΔmarA
# [12] = 0.076 µg/ml, genetic background: Δrob
# [13] = 0.076 µg/ml, genetic background: ΔsoxS
# [14] = 0.15 µg/ml, genetic background: wild type
# [15] = 0.15 µg/ml, genetic background: ΔmarA
# [16] = 0.15 µg/ml, genetic background: Δrob
# [17] = 0.15 µg/ml, genetic background: ΔsoxS
# [18] = 0.3 µg/ml, genetic background: wild type
# [19] = 0.3 µg/ml, genetic background: ΔmarA
# [20] = 0.3 µg/ml, genetic background: Δrob
# [21] = 0.3 µg/ml, genetic background: ΔsoxS
# [22] = 18 µg/ml, genetic background: wild type
# [23] = 18 µg/ml, genetic background: ΔmarA
# [24] = 18 µg/ml, genetic background: Δrob
# [25] = 18 µg/ml, genetic background: ΔsoxS
# [26] = 36.1 µg/ml, genetic background: wild type
# [27] = 36.1 µg/ml, genetic background: ΔmarA
# [28] = 36.1 µg/ml, genetic background: Δrob
# [29] = 36.1 µg/ml, genetic background: ΔsoxS
# [30] = 72.1 µg/ml, genetic background: wild type
# [31] = 72.1 µg/ml, genetic background: ΔmarA
# [32] = 72.1 µg/ml, genetic background: Δrob
# [33] = 72.1 µg/ml, genetic background: ΔsoxS
# [34] = 144.2 µg/ml, genetic background: wild type
# [35] = 144.2 µg/ml, genetic background: ΔmarA
# [36] = 144.2 µg/ml, genetic background: Δrob
# [37] = 144.2 µg/ml, genetic background: ΔsoxS
smiles,measurement,setting,value
Cc1c(N)nc([C@H](CC(N)=O)NC[C@H](N)C(N)=O)nc1C(=O)N[C@H](C(=O)N[C@H](C)[C@@H](O)[C@H](C)C(=O)N[C@H](C(=O)NCCc1nc(-c2nc(C(=O)NCCC[S+](C)C)cs2)cs1)[C@@H](C)O)[C@@H](OC1OC(CO)C(O)C(O)C1OC1OC(CO)C(O)C(OC(N)=O)C1O)c1cnc[nH]1 (some centres not stated) [Bleomycin],promoter activity interaction Z-score,[1]; [6],-0.161 ± 0.17
same,promoter activity interaction Z-score,[1]; [7],-0.308 ± 0.65
same,promoter activity interaction Z-score,[1]; [8],0.154 ± 0.043
same,promoter activity interaction Z-score,[1]; [9],-0.147 ± 0.084
same,promoter activity interaction Z-score,[1]; [10],0.266 ± 0.09
same,promoter activity interaction Z-score,[1]; [11],0.659 ± 0.35
same,promoter activity interaction Z-score,[1]; [12],0.241 ± 0.055
same,promoter activity interaction Z-score,[1]; [13],0.604 ± 0.2
same,promoter activity interaction Z-score,[1]; [14],0.326 ± 0.0054
same,promoter activity interaction Z-score,[1]; [15],1.11 ± 0.37
same,promoter activity interaction Z-score,[1]; [16],0.351 ± 0.064
same,promoter activity interaction Z-score,[1]; [17],0.996 ± 0.83
same,promoter activity interaction Z-score,[1]; [18],2.43
same,promoter activity interaction Z-score,[2]; [6],-0.37 ± 0.33
same,promoter activity interaction Z-score,[2]; [7],-0.165 ± 0.44
same,promoter activity interaction Z-score,[2]; [8],0.0421 ± 0.23
same,promoter activity interaction Z-score,[2]; [9],-0.165 ± 0.021
same,promoter activity interaction Z-score,[2]; [10],0.414 ± 0.11
same,promoter activity interaction Z-score,[2]; [11],0.695 ± 0.073
same,promoter activity interaction Z-score,[2]; [12],0.642 ± 1
same,promoter activity interaction Z-score,[2]; [13],1.16 ± 0.21
same,promoter activity interaction Z-score,[2]; [14],0.0111 ± 0.27
same,promoter activity interaction Z-score,[2]; [15],1.52 ± 0.35
same,promoter activity interaction Z-score,[2]; [16],1.13 ± 1.2
same,promoter activity interaction Z-score,[2]; [17],0.608 ± 0.26
same,promoter activity interaction Z-score,[2]; [18],1.05
same,promoter activity interaction Z-score,[3]; [6],-0.227 ± 0.48
same,promoter activity interaction Z-score,[3]; [7],-0.244 ± 0.084
same,promoter activity interaction Z-score,[3]; [8],0.0423 ± 0.14
same,promoter activity interaction Z-score,[3]; [9],0.189 ± 0.027
same,promoter activity interaction Z-score,[3]; [10],0.47 ± 0.17
same,promoter activity interaction Z-score,[3]; [11],0.568 ± 0.18
same,promoter activity interaction Z-score,[3]; [12],-0.134 ± 0.47
same,promoter activity interaction Z-score,[3]; [13],0.996 ± 0.081
same,promoter activity interaction Z-score,[3]; [14],-0.644 ± 0.27
same,promoter activity interaction Z-score,[3]; [15],0.509 ± 0.081
same,promoter activity interaction Z-score,[3]; [16],-0.728 ± 0.72
same,promoter activity interaction Z-score,[3]; [17],-0.1 ± 0.21
same,promoter activity interaction Z-score,[3]; [18],0.543 ± 1.9
same,promoter activity interaction Z-score,[3]; [19],0.142
same,promoter activity interaction Z-score,[4]; [6],-0.0441 ± 0.22
same,promoter activity interaction Z-score,[4]; [7],0.0426 ± 0.088
same,promoter activity interaction Z-score,[4]; [8],0.0195 ± 0.2
same,promoter activity interaction Z-score,[4]; [9],0.0402 ± 0.048
same,promoter activity interaction Z-score,[4]; [10],0.138 ± 0.019
same,promoter activity interaction Z-score,[4]; [11],0.214 ± 0.083
same,promoter activity interaction Z-score,[4]; [12],-0.00506 ± 0.02
same,promoter activity interaction Z-score,[4]; [13],0.485 ± 0.32
same,promoter activity interaction Z-score,[4]; [14],-0.0277 ± 0.085
same,promoter activity interaction Z-score,[4]; [15],0.277 ± 0.053
same,promoter activity interaction Z-score,[4]; [16],0.343 ± 0.13
same,promoter activity interaction Z-score,[4]; [17],0.655 ± 0.09
same,promoter activity interaction Z-score,[4]; [18],0.33 ± 0.25
same,promoter activity interaction Z-score,[4]; [19],0.209 ± 0.081
same,promoter activity interaction Z-score,[4]; [20],0.169 ± 0.11
same,promoter activity interaction Z-score,[4]; [21],0.215
same,promoter activity interaction Z-score,[5]; [6],-0.575 ± 0.29
same,promoter activity interaction Z-score,[5]; [7],-0.641 ± 1.1
same,promoter activity interaction Z-score,[5]; [8],-0.352 ± 0.023
same,promoter activity interaction Z-score,[5]; [9],-0.761 ± 0.52
same,promoter activity interaction Z-score,[5]; [10],0.286 ± 0.074
same,promoter activity interaction Z-score,[5]; [11],-0.211 ± 0.3
same,promoter activity interaction Z-score,[5]; [12],-0.79 ± 0.62
same,promoter activity interaction Z-score,[5]; [13],0.828 ± 0.64
same,promoter activity interaction Z-score,[5]; [14],-0.851 ± 0.45
same,promoter activity interaction Z-score,[5]; [15],0.213 ± 1.1
same,promoter activity interaction Z-score,[5]; [16],0.777 ± 1.4
same,promoter activity interaction Z-score,[5]; [17],0.0492 ± 0.52
same,promoter activity interaction Z-score,[5]; [18],0.571 ± 0.23
same,promoter activity interaction Z-score,[5]; [19],0.356
same,promoter activity interaction Z-score,[5]; [20],-0.851 ± 0.56
same,promoter activity interaction Z-score,[5]; [21],1.73 ± 0.26
C[C@]12CC[C@H]3[C@@H](CCC4=CC(=O)CC[C@@]43C)[C@@H]1CC[C@@H]2O [Testosterone],promoter activity interaction Z-score,[1]; [22],-0.445 ± 0.074
same,promoter activity interaction Z-score,[1]; [23],-0.76 ± 0.16
same,promoter activity interaction Z-score,[1]; [24],-0.613 ± 0.11
same,promoter activity interaction Z-score,[1]; [25],-0.272 ± 0.23
same,promoter activity interaction Z-score,[1]; [26],-0.494 ± 0.042
same,promoter activity interaction Z-score,[1]; [27],-1.03 ± 1.1
same,promoter activity interaction Z-score,[1]; [28],-0.524 ± 0.2
same,promoter activity interaction Z-score,[1]; [29],-0.556 ± 0.063
same,promoter activity interaction Z-score,[1]; [30],-0.447 ± 0.14
same,promoter activity interaction Z-score,[1]; [31],0.264 ± 0.87
same,promoter activity interaction Z-score,[1]; [32],-0.624 ± 0.12
same,promoter activity interaction Z-score,[1]; [33],-0.489 ± 0.08
same,promoter activity interaction Z-score,[1]; [34],-0.411 ± 0.019
same,promoter activity interaction Z-score,[1]; [35],-0.669 ± 0.41
same,promoter activity interaction Z-score,[1]; [36],-0.643 ± 0.08
same,promoter activity interaction Z-score,[1]; [37],-0.295 ± 0.29
same,promoter activity interaction Z-score,[2]; [22],-0.491 ± 0.12
same,promoter activity interaction Z-score,[2]; [23],-0.598 ± 0.2
same,promoter activity interaction Z-score,[2]; [24],-0.803 ± 0.57
same,promoter activity interaction Z-score,[2]; [25],0.195 ± 0.35
same,promoter activity interaction Z-score,[2]; [26],-0.432 ± 0.41
same,promoter activity interaction Z-score,[2]; [27],-1.1 ± 0.061
same,promoter activity interaction Z-score,[2]; [28],-0.418 ± 0.62
same,promoter activity interaction Z-score,[2]; [29],-0.713 ± 0.022
same,promoter activity interaction Z-score,[2]; [30],-0.907 ± 0.16
same,promoter activity interaction Z-score,[2]; [31],-0.501 ± 0.28
same,promoter activity interaction Z-score,[2]; [32],-0.424 ± 0.42
same,promoter activity interaction Z-score,[2]; [33],-0.715 ± 0.045
same,promoter activity interaction Z-score,[2]; [34],-0.6982 ± 0.0041
same,promoter activity interaction Z-score,[2]; [35],-0.969 ± 0.097
same,promoter activity interaction Z-score,[2]; [36],-0.395 ± 0.47
same,promoter activity interaction Z-score,[2]; [37],-0.339 ± 0.32
same,promoter activity interaction Z-score,[3]; [22],-0.462 ± 0.23
same,promoter activity interaction Z-score,[3]; [23],-1.03 ± 1.1
same,promoter activity interaction Z-score,[3]; [24],-1.05 ± 0.49
same,promoter activity interaction Z-score,[3]; [25],-0.195 ± 0.39
same,promoter activity interaction Z-score,[3]; [26],-0.445 ± 0.22
same,promoter activity interaction Z-score,[3]; [27],-1.14 ± 0.019
same,promoter activity interaction Z-score,[3]; [28],-0.289 ± 0.96
same,promoter activity interaction Z-score,[3]; [29],-0.498 ± 0.64
same,promoter activity interaction Z-score,[3]; [30],-0.398 ± 0.53
same,promoter activity interaction Z-score,[3]; [31],0.148 ± 0.41
same,promoter activity interaction Z-score,[3]; [32],-0.438 ± 1
same,promoter activity interaction Z-score,[3]; [33],-0.274 ± 0.099
same,promoter activity interaction Z-score,[3]; [34],-0.102 ± 0.59
same,promoter activity interaction Z-score,[3]; [35],-0.151 ± 0.4
same,promoter activity interaction Z-score,[3]; [36],-0.428 ± 0.35
same,promoter activity interaction Z-score,[3]; [37],0.0605 ± 0.79
same,promoter activity interaction Z-score,[4]; [22],-0.254 ± 0.24
same,promoter activity interaction Z-score,[4]; [23],-0.0384 ± 0.16
same,promoter activity interaction Z-score,[4]; [24],-0.165 ± 0.23
same,promoter activity interaction Z-score,[4]; [25],-0.0975 ± 0.27
same,promoter activity interaction Z-score,[4]; [26],-0.534 ± 0.01
same,promoter activity interaction Z-score,[4]; [27],-0.3 ± 0.046
same,promoter activity interaction Z-score,[4]; [28],-0.108 ± 0.14
same,promoter activity interaction Z-score,[4]; [29],-0.463 ± 0.35
same,promoter activity interaction Z-score,[4]; [30],-0.459 ± 0.01
same,promoter activity interaction Z-score,[4]; [31],-0.148 ± 0.037
same,promoter activity interaction Z-score,[4]; [32],-0.0584 ± 0.12
same,promoter activity interaction Z-score,[4]; [33],-0.399 ± 0.15
same,promoter activity interaction Z-score,[4]; [34],-0.398 ± 0.075
same,promoter activity interaction Z-score,[4]; [35],-0.389 ± 0.044
same,promoter activity interaction Z-score,[4]; [36],-0.368 ± 0.021
same,promoter activity interaction Z-score,[4]; [37],-0.448 ± 0.076
same,promoter activity interaction Z-score,[5]; [22],0.0813 ± 0.76
same,promoter activity interaction Z-score,[5]; [23],0.0835 ± 0.37
same,promoter activity interaction Z-score,[5]; [24],-0.682 ± 0.73
same,promoter activity interaction Z-score,[5]; [25],0.781 ± 0.5
same,promoter activity interaction Z-score,[5]; [26],0.191 ± 0.092
same,promoter activity interaction Z-score,[5]; [27],-1.71 ± 0.36
same,promoter activity interaction Z-score,[5]; [28],0.34 ± 0.48
same,promoter activity interaction Z-score,[5]; [29],-0.587 ± 0.0086
same,promoter activity interaction Z-score,[5]; [30],0.0036 ± 0.71
same,promoter activity interaction Z-score,[5]; [31],-0.0511 ± 0.6
same,promoter activity interaction Z-score,[5]; [32],0.112 ± 0.27
same,promoter activity interaction Z-score,[5]; [33],0.394 ± 0.17
same,promoter activity interaction Z-score,[5]; [34],0.135 ± 0.34
same,promoter activity interaction Z-score,[5]; [35],-0.734 ± 0.57
same,promoter activity interaction Z-score,[5]; [36],0.644 ± 0.24
same,promoter activity interaction Z-score,[5]; [37],0.344 ± 0.27
